# About 4,300 (8.3%) of roughly 52,000 compounds were called active. For the sample, actives were picked, then their nearest neighbours and some compounds at random. A number with no mark means an inactive call. Rule as the data show it: active = survival mostly below about 52% (no sharp cut-off); inactive = mostly above about 56%.
# Test system: DeltatarO mutant
# Assay: growth inhibition of S. aureus wild type versus tarO mutant, primary screen, teichoic acid synthesis inhibitors, RN4220, OD600 (AID 463173)
# Conditions: OD600, 18 h, stronger effect = lower value, screened at 18.75 µg/mL (by protocol)
row,SMILES,survival
1,O=C(Nc1c(Cl)cccc1Cl)c1cc(-c2ccc3c(c2)OCO3)on1,39% (active)
2,CC(=O)c1cccc(NC(=O)Cc2noc3ccccc23)c1,49%
3,CCC(C)OC(=O)/C(C#N)=C\c1ccc(-c2ccccc2Cl)o1 (centres undefined),58% (active)
4,Cc1ccc(S(=O)(=O)N2C(=O)CCC2C(=O)N2CCCC2)cc1 (centres undefined),97%
5,CC(C)N1CC2=C(OC(N)=C(C#N)C2c2cccnc2)/C(=C/c2cccnc2)C1 (centres undefined),85%
6,Nc1ccc(CN2C(=O)c3ccccc3C2=O)cc1,91%
7,CCOC(=O)c1cc(-c2ccc(C)cc2)n(CCC(=O)NCc2ccccc2)c1C,108%
8,CCc1cccc(NC(=O)CSc2ncc3c(n2)-c2ccc(Cl)cc2N(Cc2ccccc2)S3(=O)=O)c1,92%
9,Cc1ccc(C)c(OCCn2c(C3CC(=O)N(Cc4ccc(F)cc4)C3)nc3ccccc32)c1 (centres undefined),0% (active)
10,O=C(CSc1nc2c([nH]c3ccccc32)c(=O)n1-c1ccccc1)c1ccccc1,77%
11,COc1ccc(C2(C(=O)O)CCCC2)cc1OC,107%
12,COC(=O)c1c(SCC(=O)Nc2cccc(C(F)(F)F)c2)[nH]c2ccccc2c1=O,82%
13,O=S(=O)(NCc1ccc(F)cc1)c1ccc2[nH]c3c(c2c1)CCCCC3,61%
14,O=c1cc(CN2CCN(S(=O)(=O)c3ccc(Cl)cc3)CC2)nc2sc(-c3ccccc3F)nn12,104%
15,Cc1cc(NC(=O)c2ccc(Br)o2)cc(-c2nc3ccccc3o2)c1O,98%
16,COc1ccc(Nc2nc(N)c3cc(OC)c(OC)cc3n2)cc1,87%
17,COc1ccc(-c2noc(C3CC(=O)N(c4ccc5c(c4)OCCO5)C3)n2)c(OC)c1 (centres undefined),98%
18,CC(C)(C)C(=O)CSc1nc2ccsc2c(=O)n1Cc1ccccc1F,126%
19,CSc1cccc(NS(=O)(=O)c2ccc3[nH]cc(C(=O)N4CCCCCC4)c(=O)c3c2)c1,82%
20,O=C(O)c1ccc(NC(=O)c2ccc(Cl)c(S(=O)(=O)N3CCCCCC3)c2)cc1,131%
21,O=S(=O)(Nc1ccc(-c2ccc(N3CCCC3)nn2)cc1)c1ccc(Cl)cc1,102%
22,CC(C)(C)C(=O)C1C2C3COC(O3)C(=O)C2C2C=Cc3ccccc3N21 (centres undefined),124%
23,COc1ccc(CNc2nc(-c3ccccc3)nn2C(=O)c2ccccc2OC)cc1,102%
24,O=C(NCCCc1ccccc1)c1nn(-c2ccccc2)nc1CO,77%
